# Screening results from PubChem BioAssay.
# AMA1-RON2 inh: AMA1-RON2 (P. falciparum) interaction inhibition | AlphaScreen AMA1-biotinylated RON2 peptide binding | Potency, µM (top dose mostly 58.2 µM), actives largely listed as inhibitors | 360,000 tested, 0.2% active | AID 720542; note: nearly all actives have a fitted effect of over 45% in size
#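 AMA1 (3D7) with his tag at 25 nM final met compounds first, then biotinylated RON2 peptide at 25 nM; detection used donor plus acceptor beads, 10 µg/mL apiece, read by AlphaScreen after 30 min at room temperature.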
# SARS PLP yeast: SARS-CoV PLP inhibition in yeast; S. cerevisiae expressing SARS-CoV PLpro, growth rescue; Potency, µM (doses to about 32.9 µM), actives largely listed as activators; 330,000 tested, 0.19% active; AID 485353; calls by dose curve; note: nearly all actives have a fitted effect of over 55% in size
# NS1 inh: inhibitors of influenza NS1 protein function. Potency, µM (titrated, usually from 46.1 µM). 270,000 tested, 0.4% active. AID 2326; calls by dose curve; note: actives are rising curves; nearly all actives have a fitted effect of over 50% in size
#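 A cell-based growth assay was used: compounds that relieve NS1-induced slow growth of budding yeast raise OD600. Assay medium was yeast nitrogen base with ammonium sulphate and -URA supplement, pH 6.0, with 2% galactose.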
# Pf growth 96h: P. falciparum growth inhibition at 96 hours; P. falciparum luciferase reporter growth, 96 h; 320,000 tested, 6.9% active; Potency, µM (doses to about 28.7 µM), hits mostly inhibitors
#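 P. falciparum expressing integrated firefly luciferase grown in erythrocytes (2% hematocrit, 0.05% parasitemia final) with compounds for 96 hours at 37 C, 5% CO2. Growth inhibition read as loss of luminescence after adding luciferase detection reagent.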
# Pf growth 48h: inhibits P. falciparum growth in the first generation, 48 h; P. falciparum luciferase growth in erythrocytes, 48 h; Potency, µM (doses to about 28.7 µM), usual class: inhibitors; 310,000 tested, 5.9% active; AID 504832
#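 First compound was added to culture medium, then infected red cells at 0.1% parasitemia and 2% hematocrit (final). After incubation at 37 C under 5% CO2, luciferase detection reagent was dispensed and light output recorded.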
# HCV inhibitor: inhibitors of hepatitis C virus infection; AID 651820; Potency, µM (titrated, usually from 41.8 µM), usual class: inhibitors; Huh7.5.1 HCVcc-Cre infection, luciferase reporter, 44 h; 340,000 tested, 3.4% active
#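 A cell-based infection assay in which seeded cells (1,000 per well) receive test compound after 4 h, are inoculated with HCVcc-Cre at approximately 0.5 moi, and are incubated 44 h before luminescence detection.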
# Numbers stand for hits; - = inactive; ? = inconclusive; . = not tested or not shown; [ ] = another dose, or the depositor's remark. An excerpt weighted towards active compounds, which were near 12% of everything screened. Unless noted, calls come from the whole dose curve; as a rule, active = well fitted curve in the direction sought with a large enough effect; inconclusive = small, poorly fitted or top-dose-only effect, or another doubt; inactive = no such curve, though single readings can be large; an effect the other way counts as inactive or inconclusive.
SMILES,AMA1-RON2 inh,SARS PLP yeast,NS1 inh,Pf growth 96h,Pf growth 48h,HCV inhibitor
O=C(NCc1ccccc1Cl)c1cc(C(=O)C2CC2)c[nH]1,-,-,-,-,?,-
Clc1ccc(-c2nnc3sc(-c4ccccn4)nn23)cc1,.,-,-,.,-,.
O=c1[nH]c(CN(CCO)CCO)nc2c1C1(CCCCC1)Cc1ccccc1-2,-,-,-,-,-,-
NC(=O)C1CC(=O)N(Cc2ccc3c(c2)OCO3)C(=Nc2ccccc2)S1 (centres undefined),-,-,-,15µM,-,-
O=C(CSc1nccn1Cc1ccccc1)NC1CCCC1,-,13µM,-,-,-,-
CCN(CC)c1ccc2cc(-c3nc4ccccc4[nH]3)c(=O)oc2c1,-,-,-,-,-,?
O=C(c1cc(-c2ccncc2)nc2ccc(Br)cc12)N1CCN(Cc2ccc3c(c2)OCO3)CC1,-,-,-,-,10µM,-
COc1ccc(CC(NC(C)=O)C(=O)NC2CCN(S(=O)(=O)c3ccc(NC(C)=O)cc3)CC2)cc1OC (centres undefined),-,-,-,13µM,-,-
CCCCn1c(N)c(N(CC(C)C)C(=O)CSCc2cccc(C)c2)c(=O)[nH]c1=O,-,-,.,?,?,-
COc1ccc(C(=O)C2CCCN(C(=O)COc3ccc(C(C)=O)cc3)C2)cc1F (centres undefined),-,-,-,12µM,-,-
c1ccc(CN2CCCC3(CCCN(Cc4nc(COc5ccccc5)no4)C3)C2)cc1 (centres undefined),-,-,-,-,12µM,-
CC(=O)Nc1cnc(-c2cc(C)c(O)c(C)c2)cn1,-,.,.,.,.,.
Oc1cccc(/C=N/Nc2ncnc3c2ncn3Cc2ccccc2)c1,-,-,-,?,-,-
Cc1ccc(S(=O)(=O)Nc2cccc(C(=O)NCC(c3ccco3)N3CCCCC3)c2)cc1F (centres undefined),-,-,.,-,?,?
COc1ccc(Cc2c(O)[nH]c(=S)[nH]c2=O)cc1,-,-,-,0.37µM,-,-
O=C(Oc1cc(=O)n2ccccc2n1)c1ccccc1,-,-,-,-,-,-
C=CCN(c1ccccc1)S(=O)(=O)c1cccc(C(=O)NCC(c2ccc(OC)cc2)N2CCCCC2)c1 (centres undefined),-,-,.,?,10µM,6.3µM
Cc1cc(NC(=O)CSc2nnc(-c3ccco3)o2)no1,28µM,.,-,-,-,-
Cc1ccc(C(=O)N2CCC3(CC2)Oc2ccc(F)cc2C(=O)C32CC(c3cccnc3)=NO2)s1 (centres undefined),-,-,?,13µM,9.3µM,-
O=c1[nH]n2c(=O)c3c([nH]c2c1N=Nc1cccc(Cl)c1)CCC3,-,-,?,?,-,-
CCOC(=O)N1CCN(C(=O)c2cc(COc3cccc(C(C)=O)c3)on2)CC1,-,-,-,-,-,-
COc1ccccc1Oc1cc(C#N)c(C#N)cc1-n1nnc2ccccc21,-,-,-,2.3µM,9.3µM,?
COc1cc(CCC(=O)OCC(=O)N2CCc3ccccc32)cc(OC)c1OC,-,-,-,-,-,-
Nc1ccc2nc(C3CCCCC3)[nH]c2c1,-,-,-,-,-,-
Cc1ccc2c(C)c(C(=O)N(Cc3ccncc3)CC3CCCO3)oc2c1C (centres undefined),-,-,-,-,-,?
SMILES,AMA1-RON2 inh,SARS PLP yeast,NS1 inh,Pf growth 96h,Pf growth 48h,HCV inhibitor
CNC(=O)COc1coc(CN2CCN(C(=O)c3ccco3)CC2)cc1=O,-,-,.,?,-,-
COCCNC(=S)Nc1cc(OC)c(OC)cc1C#N,-,-,-,-,-,-
Cc1cccc(C)c1NC(=O)C(c1ccccc1)N1CCN(C(=O)c2ccco2)CC1 (centres undefined),-,-,-,.,?,-
CCOc1ccc(S(=O)(=O)N(C)c2ccc(OCC(=O)Nc3nc(-c4cc(OC)ccc4OC)cs3)cc2)cc1,?,-,-,?,?,?
CCc1cc(C(=O)NCC(c2ccco2)N2CCCCC2)sc1C (centres undefined),-,-,.,5.86µM,9.28µM,-
CC(C)CNC(=O)c1ccccc1NC(=O)Nc1ccccc1,-,-,-,10.4µM,.,-
O=C(Nc1ccncc1)c1cccn(Cc2ccccc2)c1=O,-,-,.,?,-,8.9µM
COc1ccc(NC(=O)CN(C)C(=O)c2oc3c(ccc4ccccc43)c2C)cc1,-,-,.,0.19µM,0.19µM,?
CC[C@]12c3[nH]c4cc(-c5ccco5)ccc4c3CCN1C(=O)[C@@H](CC(=O)NC/C=C(\C)CCC=C(C)C)C[C@@H]2C(=O)N1CCN(C(=O)c2ccco2)CC1,-,-,.,.,.,13µM
COc1ccccc1-n1cc(CN2CCN(CC=C(C)C)C(CCO)C2)cn1 (centres undefined),-,-,-,-,-,-
Cc1cn([C@H]2C[C@H](O)[C@@H](CCC(=O)NCc3ccccc3)O2)c(=O)[nH]c1=O,-,.,.,.,.,3.55µM
CCc1ccc(NC(=O)CSc2nnc(COc3ccc4c(c3)CCCC4)o2)cc1,-,-,-,?,.,-
Cc1ccc(C)c(S(=O)(=O)N2CCCC2CNC(=O)C(=O)NC2CC2)c1 (centres undefined),-,-,.,-,?,-
CC(=O)N(CCCN(C)C)Cc1ccccn1,-,-,-,-,-,-
Cc1cc(C)c(S(=O)(=O)NCC2CCC(C(=O)NCCCN3CCC(C)CC3)CC2)c(C)c1 (centres undefined),-,-,-,-,9.3µM,?
COc1ccc(N2CCN(CCC(=O)c3ccc4ccccc4c3)CC2)cc1,-,-,-,-,-,-
COCCCN1CN(S(=O)(=O)c2ccc(C)cc2C)c2nc3ccccc3nc21,-,-,-,?,?,-
COc1ccc(OC)c(C(=O)CSc2nc3c(c(=O)n(C)c(=O)n3C)n2C(C)C)c1,-,-,-,15µM,-,-
CC1(C)C=C(c2ccc(O)cc2)CC(C)(C)N1,-,?,-,13µM,-,-
COc1ccc(OC)c(NC(=O)C(C)Oc2ccc(Br)cc2)c1 (centres undefined),?,-,-,?,?,11µM
Cc1nn(-c2ccccc2)c2[nH]c(=O)c(CNc3ccc(N4CCOCC4)cc3)cc12,-,-,-,-,?,-
O=C(NCC(c1ccco1)N1CCCC1)c1cccc(S(=O)(=O)Nc2ccc(F)cc2)c1 (centres undefined),-,-,.,14.7µM,13.1µM,?
CCOC(=O)[C@H]1[C@H]2COc3cc(OC)ccc3[C@@H]2N2C(=O)CN(CCc3c[nH]c4ccccc34)C(=O)[C@@]12C,-,?,.,?,7.4µM,-
COC(=O)CC1C(=O)NCCN1C(=O)CSc1nnc(Nc2ccc(C)cc2)s1 (centres undefined),-,-,-,7.4µM,.,-
Cc1ccc(S(=O)(=O)N2CCCC2CNC(=O)C(=O)NC2CC2)cc1 (centres undefined),-,-,.,?,-,-
CCCc1cc(=O)oc2c(C)c(OCC(=O)NCCCN3CCOCC3)ccc12,-,-,-,?,-,-
C/C(=C/c1oc2ccc(O)cc2c1[N+](=O)[O-])N(C)C,?,-,-,15µM,.,?
O=C(NCCc1ccc([N+](=O)[O-])cc1)c1ccccc1,-,-,-,?,?,-
